Measurements published in PubChem BioAssay (NCATS).
Results filed as inconclusive are left out. Calls of active or inactive are those of the source. Unless noted, calls follow the shape of the full dose curve.

Legend:
[1] = qHTS for Inhibitors of the Functional Ribonucleoprotein Complex (vRNP) of Lassa (LASV) Arenavirus: Viability assay - alamar blue signal for LASV Primary Screen (AID 1347083; calls by dose curve; tested in HEK293 reporter line; also: nearly all actives have a fitted effect of over 80% in size)
[2] = qHTS for Inhibitors of the Functional Ribonucleoprotein Complex (vRNP) of Lymphocytic Choriomeningitis Arenaviruses (LCMV): Viability assay - alamar blue signal for LCMV Primary Screen (AID 1347085; calls by dose curve; tested in HEK293 reporter line; also: nearly all actives have a fitted effect of over 80% in size)
[3] = target: Nucleoprotein (Lymphocytic choriomeningitis virus (strain Armstrong)) (UniProt P09992); test: qHTS for Inhibitors of the Functional Ribonucleoprotein Complex (vRNP) of Lymphocytic Choriomeningitis Arenaviruses (LCMV): LCMV Primary Screen - GLuc reporter signal (AID 1347086); also: nearly all actives have a fitted effect of over 70% in size

Measured: Potency
Also: series mostly up to about 57 µM.

Sequence of Nucleoprotein (Lymphocytic choriomeningitis virus (strain Armstrong)) (P09992 whole entry, looked up): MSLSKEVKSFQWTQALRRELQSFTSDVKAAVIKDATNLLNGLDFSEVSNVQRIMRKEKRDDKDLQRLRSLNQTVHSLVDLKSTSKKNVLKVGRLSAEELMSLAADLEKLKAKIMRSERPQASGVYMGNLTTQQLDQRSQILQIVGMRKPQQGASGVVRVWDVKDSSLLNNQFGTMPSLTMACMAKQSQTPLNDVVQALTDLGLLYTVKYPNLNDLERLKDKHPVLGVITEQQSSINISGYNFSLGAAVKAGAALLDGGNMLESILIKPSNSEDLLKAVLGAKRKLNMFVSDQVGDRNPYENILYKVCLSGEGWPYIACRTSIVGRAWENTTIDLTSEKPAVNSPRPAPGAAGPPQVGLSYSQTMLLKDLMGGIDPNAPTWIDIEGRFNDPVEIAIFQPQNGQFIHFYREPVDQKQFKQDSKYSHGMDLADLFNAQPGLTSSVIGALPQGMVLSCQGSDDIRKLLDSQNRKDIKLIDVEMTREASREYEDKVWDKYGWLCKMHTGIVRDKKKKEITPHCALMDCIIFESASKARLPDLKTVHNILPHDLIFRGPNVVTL

O=C(O)c1ccccc1OP(=O)(O)O
inactive: all assays above

O=C(CO)[C@@H](O)[C@H](O)[C@@H](O)CO
inactive: all assays above

Nc1ccc(C(=O)O)c(O)c1
inactive: all assays above

CC(CCc1ccc2c(c1)OCO2)NN (stereo not given)
inactive: all assays above

CCCCCC(C)N (stereo not given)
inactive: all assays above

CC(C)(Oc1ccc(Cl)cc1)C(=O)O
inactive: all assays above

CCC(=O)c1c(O)cc(O)cc1O
inactive: all assays above

CC(=O)OCC(=O)[C@H]1CC[C@H]2[C@@H]3CCC4=CC(=O)CC[C@]4(C)[C@H]3CC[C@]12C
inactive: all assays above

Cc1ccccc1C(=O)N1CC/C(=N\OS(=O)(=O)O)c2ccc(Cl)cc21
inactive: all assays above

CCN1CC(CCN2CCOCC2)C(c2ccccc2)(c2ccccc2)C1=O (stereo not given)
inactive: all assays above

CC(=O)NCCCCCC(=O)O
inactive: all assays above

C[C@@H]1C[C@H]2[C@@H]3C[C@H](F)C4=CC(=O)C=C[C@]4(C)[C@@]3(F)[C@@H](O)C[C@]2(C)[C@@]1(O)C(=O)CO
inactive: all assays above

C[C@H]1C[C@H](O)c2ccsc2S1(=O)=O
inactive: all assays above

CC(C)[C@H](N)C(=O)OCCOCn1cnc2c(=O)[nH]c(N)nc21
inactive: all assays above

O=C1c2ccccc2C(=O)c2c1ccc(O)c2O
inactive: all assays above
